An excerpt weighted towards active compounds, which were near 8% of everything screened.
TSHR antagonist = antagonists of human thyroid stimulating hormone receptor | TSHR-expressing cells, TSH-stimulated cAMP HTRF, 2 h; active compounds read low | activity change, negative = inhibition, % at 11.5 µM | AID 504810 | P16473 | 330,000 compounds, 0.2% hits;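 active = activity change below a set negative limit, meaning inhibition stronger than a set level, cut at about -70% in these data; inconclusive = activity change between two set negative limits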
Target sequence (P16473 whole entry, looked up): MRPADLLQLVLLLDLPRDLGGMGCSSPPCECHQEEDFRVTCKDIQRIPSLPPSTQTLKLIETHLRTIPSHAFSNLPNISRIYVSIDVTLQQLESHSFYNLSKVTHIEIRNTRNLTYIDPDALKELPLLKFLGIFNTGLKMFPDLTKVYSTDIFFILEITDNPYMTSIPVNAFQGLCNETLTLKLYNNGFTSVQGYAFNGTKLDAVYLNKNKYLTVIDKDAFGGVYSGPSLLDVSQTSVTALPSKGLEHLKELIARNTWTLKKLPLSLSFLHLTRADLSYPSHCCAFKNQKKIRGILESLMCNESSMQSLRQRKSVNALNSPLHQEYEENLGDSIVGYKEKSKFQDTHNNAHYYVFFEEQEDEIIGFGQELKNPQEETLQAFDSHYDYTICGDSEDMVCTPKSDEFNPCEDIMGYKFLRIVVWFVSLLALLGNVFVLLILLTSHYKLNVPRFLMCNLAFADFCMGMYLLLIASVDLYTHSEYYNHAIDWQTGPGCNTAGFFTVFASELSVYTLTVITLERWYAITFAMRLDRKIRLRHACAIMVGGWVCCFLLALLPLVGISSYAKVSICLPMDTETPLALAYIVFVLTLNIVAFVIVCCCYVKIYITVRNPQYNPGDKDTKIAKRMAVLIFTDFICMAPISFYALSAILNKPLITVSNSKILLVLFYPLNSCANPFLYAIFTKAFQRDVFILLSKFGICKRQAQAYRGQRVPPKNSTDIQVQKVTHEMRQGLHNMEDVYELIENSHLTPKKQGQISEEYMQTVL
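TSHR-expressing cells were treated with compounds, then stimulated with TSH at EC80 (4nM final) for 2 hours at 37 deg C. Cellular cAMP was measured by HTRF competition between lysate cAMP and cAMP-d2 for a cryptate-labelled anti-cAMP antibody.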
RORgamma inh = inhibitors of mouse ROR gamma transcriptional activity; 310,000 compounds, 5.4% hits; P51450; AID 2551; Drosophila S2 Gal4-RORgamma UAS-luciferase reporter, 20 h; Potency, µM (doses to about 53.6 µM), for the others: at the top dose activity change, negative = inhibition, actives largely listed as inhibitors; also: potency is read from the fitted curve at half-maximal effect; nearly all actives have a fitted effect of over 60% in size
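Drosophila S2 cells stably expressing Gal4-DBD/mouse RORγ fusion under metallothionein promoter plus UAS-luciferase; compound 1 h, then 700 uM CuSO4 induction for 20 h at ambient temperature; inhibition read as reduced luminescence.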
VP16 counter = Gal4-VP16 reporter inhibition counter-screen. Drosophila S2 Gal4-VP16 UAS-luciferase, luminescence, 20 h. 310,000 compounds, 3.5% hits. Potency, µM (titrated, usually from 53.6 µM), without a hit: at the top dose activity, negative = inhibition, most hits filed as inhibitors;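 also: Gal4-VP16 expression switched on by copper sulfate through the metallothionein promoter; potency is read from the fitted curve at half-maximal effect; nearly all actives have a fitted effect of over 50% in size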
Coupling enz = counter-screen for Giardia aldolase inhibitors: coupling enzyme system. coupling enzyme system counterscreen, AmpLite Red fluorescence. activity change, negative = inhibition, % at 58.2 µM, hits read low. 290,000 compounds, 0.67% hits. AID 2472; in the data active = activity change below about -30%
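Fluorescence at 525 nm excitation and 598 nm emission measured inhibition of the coupled detection system without aldolase. Compounds (at 57.5 uM final) were preincubated 10 min at room temperature with coupling enzyme reagent before a 20 min substrate/AmpLite Red step.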
ELG1 repair inh = blocks ELG1-dependent DNA repair in HEK293T cells | AID 504467 | 330,000 compounds, 2.3% hits | Potency, µM (highest dose often 46.1 µM), inactives show at the top dose activity change, negative = inhibition, hits mostly inhibitors | HEK293T ELG1-luciferase reporter, luminescence, 16 h; DNA damage induced by 5-fluorouridine; also: potency is read from the fitted curve at half-maximal effect; nearly all actives have a fitted effect of over 55% in size
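Reporter activity after DNA damage by 5-fluorouridine is monitored. Compound-treated cells incubate 16 hr at 37 °C, then ONE-Glo is added for 30 min before luminescence reading.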
Active calls of the source: *; ? = inconclusive; nt = not tested or not shown; [ ] = another dose, or the depositor's remark. Unless noted, calls follow the shape of the dose curve; as a rule, active = well fitted curve in the direction sought with a large enough effect; inconclusive = small, poorly fitted or top-dose-only effect, or another doubt; inactive = no such curve, though single readings can be large; an effect the other way counts as inactive or inconclusive. % is scaled to controls: 0 for no effect and ±100 for the full control effect.

SMILES	TSHR antagonist	RORgamma inh	VP16 counter	Coupling enz	ELG1 repair inh
O=C(CCCn1c(=O)[nH]c2ccccc2c1=O)NCCSCc1ccccc1	-5	-2%	-11%	1	4%
Cc1cccc(NC(=S)NN2CCOCC2)c1C	15	11µM*	2%	2	15%
O=C(CCC(=O)N(CC(=O)NC1CCCC1)c1ccccc1F)Nc1nccs1	-5	13µM*	5%	0	0%
Cc1cc(C)c(S(=O)(=O)NCc2ccccn2)cc1C	13	?	-11%	0	10%
COc1ccc(S(=O)(=O)N(Cc2ccccc2)c2ccccc2C(=O)O)cc1	-5	21%[1.91 µM]	9%	6	-10%
Cc1ccc(NS(=O)(=O)c2ccc(C(=O)Nc3nncs3)cc2)cc1	-10	nt	nt	nt	-18%
Cn1cccc1/C=C1\SC(=O)N(c2ccc(O)cc2)C1=O	-3	2.8µM*	-20%	2	?
O=C(CCCN=C1NS(=O)(=O)c2ccccc21)OCC(=O)c1ccccc1Cl	-12	nt	nt	nt	27%
CC(C)(C)NC(=S)N/N=C/c1cccnc1	3	5.6µM*	10µM*	-1	12%
Oc1ccc(Br)cc1-c1cc(-c2ccccc2F)[nH]n1	-2	1.8µM*	3.5µM*	0	-20%
CN(C)S(=O)(=O)c1ccc(NC(=O)c2ccccn2)cc1	1	-33%	?	1	?
COc1ccc(NC2C=CS(=O)(=O)C2)c(OC)c1 (stereo unspecified)	8	-10%	6%	-41*	13%
O=C(NCc1n[nH]c(=O)c2ccccc12)C1CC(=O)N(c2ccccc2)C1 (stereo unspecified)	nt	nt	nt	nt	0%
Cc1ccc(NC(=O)O/N=C/c2c(C)nn(C(C)(C)C)c2C)cc1Cl	-9	0.28µM*	0.28µM*	-1	?
C=CCNC(=O)/C(C#N)=C\c1cc(Cl)c(O)c(OCC)c1	-2	3%	-1%	-5	10%
Cc1cccc2c1-c1sc(C(=O)Nc3cccnc3)cc1CO2	-19	-14%	16%	-1	-13%
CCN1C(=O)[C@@H]2[C@H](C1=O)[C@@H]1C[C@H]3C(=O)N(CC)C(=O)[C@H]3[C@@H]3C1=C(C(=O)N1C(=O)O/C(=N\CC4CC4)[C@]31C)[C@@H]2C	nt	-12%	1%	8	nt
COc1ccc(CNC(=O)COC(=O)c2nc3nc(C)cc(C)n3n2)cc1	15	nt	nt	nt	3%
O=C(c1ccccc1)c1nc[nH]c1C(=O)Nc1ccccn1	-8	13µM*	18µM*	3	-1%
CCc1c(C2(O)CCCCC2)[nH]c2ncccc12	-12	nt	nt	nt	-12%
CCN(CC)c1ccc(/C=N/NC(=O)c2nnn(-c3nonc3N)c2C(C)C)c(O)c1	-5	3.5µM*	5µM*	nt	26%
C=CCSc1nc2sc3c(c2c(=O)n1CC)CCc1ccccc1-3	7	10µM*	?	-1	-24%
CC(C)c1cc(-c2n[nH]c(=S)n2Cc2ccccc2)cs1	-9	0.56µM*	?	6	5%
COc1ccccc1CC(=O)NNC(=O)c1ccco1	2	32%	-11%	0	12%
COc1ccc(CCN(C)CCc2ccc(OC)c(OC)c2)cc1OC	-12	8%	2%	2	nt
SMILES	TSHR antagonist	RORgamma inh	VP16 counter	Coupling enz	ELG1 repair inh
Cn1c(N)c(C(=O)COC(=O)c2ccc(-c3ccccc3)cc2)c(=O)n(C)c1=O	0	nt	nt	nt	23µM*
CCOC(=O)c1ccc2c(c1)nc(SCC(=O)c1ccco1)n2CC	-4	1%	11%	-5	15%
Cn1c(SCC(=O)N2CCCCC2)nc2c([nH]c3ccccc32)c1=O	-2	6%	0%	1	-3%
CCCc1sc(N/N=C/c2ccccn2)nc1-c1ccc(F)cc1	-4	0.28µM*	0.32µM*	-10	?
COCCNc1nc(-c2ccccc2Cl)nc2ccccc12	nt	39%	-14%	3	nt
COC(=O)Cc1ccc(NC(=S)N2CCN(c3cc(Cl)ccc3C)CC2)cc1	-19	13µM*	?	-5	?
COC(=O)c1[nH]c2cc(OC)c(OC)cc2c1NC(=O)CN1CCN(Cc2ccccc2)CC1	7	-28%	-21%	5	1.6µM*
CCN(c1ccccc1)S(=O)(=O)c1ccc(C(=O)N2CCOCC2)cc1	nt	nt	nt	nt	17%
Brc1ccc(CSc2nccn2-c2ccccc2)cc1	6	14µM*	-1%	-1	-5%
COc1ccc(OCCNC(=O)c2ccccc2OCC(=O)N2CCCCC2)cc1	5	40%	-1%	4	23µM*
CCCN1CCN(C(=O)C(NC(=O)c2ccco2)C(C)C)CC1 (stereo unspecified)	-2	-25%	11%	5	14%
O=C(N/N=C/c1ccc(Br)s1)c1ccncc1	-5	0.79µM*	1µM*	-1	?
CCN1C(=O)c2ccccc2S(=O)c2ccc(C(=O)NCc3ccc(OC)cc3)cc21 (stereo unspecified)	-4	-11%	1%	nt	-17%
O=C(NCc1ccco1)c1ccc2c(=O)n(CC3CCCO3)c(=S)[nH]c2c1 (stereo unspecified)	5	?	1%	0	13µM*
Cc1ccc(S(=O)(=O)N2CCCOC2CNC(=O)C(=O)NCCc2c[nH]c3ccccc23)cc1 (stereo unspecified)	-10	?	-24%	0	23µM*
Cc1cccc2c(=O)c(C(=O)NCCc3ccccc3)c[nH]c12	37	-14%[1.91 µM]	?	-2	?
C=CCNC(=S)N/N=C/c1ccc(N(CC)Cc2ccccc2)cc1	-17	0.5µM*	0.71µM*	-2	?
COc1ccc(N2CSC3=C(C#N)C(c4ccc(OC)c(OC)c4)CC(=O)N3C2)c(OC)c1 (stereo unspecified)	-8	?	10%	-43*	-5%
CC(OC(=O)c1cccs1)C(=O)Nc1nc(-c2ccccc2)cs1 (stereo unspecified)	-8	?	6%	1	?
Cn1c(=O)[nH]c(=O)c2c1nc(N1CCNCC1)n2Cc1ccccc1	15	-5%	-12%	-1	1%
CCOCC	nt	-5%	-7%	0	nt
CCCCN(CC(=O)NC1CCCC1)C(=O)C(=O)Nc1ccc2c(c1)OCCO2	10	-31%	11%	0	-6%
O=C(NC1=NCCS1)C1COc2ccccc2O1 (stereo unspecified)	14	6.3µM*	4.5µM*	3	?
CCOC(=O)c1sc(NC(=O)c2ccoc2C)c(C(N)=O)c1C	0	-9%	3%	nt	8.2µM*
